These sequences were tested on RARa homodimer (NR concentration 270 nM) (assay: PBM binding z-score (relative to random genomic background probes); higher = stronger binding; sequences stand for … in GC…GCGATTGACAGCGTAGAATGAAGG).
Method in brief: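 For binding z-scores, the reference was random background probes on custom Agilent 4×180K protein-binding microarrays. These arrays were incubated 1 h with ligand-free nuclear receptor dimers in PBS pH 7.4, 2% milk, 0.02% Triton X-100, 1 mM DTT, 0.2 mg/mL BSA and 0.4 mg/ml salmon testes DNA. Fluorescence was scanned after antibody detection of each partner (one per run) and regression-normalized.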
Sequence TAGCCTAGGTCATGGGCCAGTAGACCACGCGAAC has a PBM binding z-score of -0.0215.
ATCGAAAGGTCGAGGTGATTATAGAGAAAGGGAA showed a PBM binding z-score of 0.473.
Work on CTCGAAAGGTCGGTAGAGGTGAGTATACGGATAA yielded a PBM binding z-score of 0.416.
CCTAGTAGGCCAGGGTCACTCAAGCATTTCGCTT was tested, and the PBM binding z-score was -0.346.
CCTTACGGGTCACTCCAGGCTATAGCATCGGAGT was tested, and the PBM binding z-score was 0.0642.
Sequence CGAACTAGGTCAAGGTCAGTGAATCTCCGCACGC has a PBM binding z-score of 1.62.
AGAACGAGGGCACGCTGAGTTCATAGCAGAGTAG was tested, and the PBM binding z-score was -0.449.
GCCACTGGGGCATCAGCAGGTTACCATAACTTAA was tested, and the PBM binding z-score was -0.576.
Work on ACTAGTTGGTCAGCTGAGATCACACACAATTCGG yielded a PBM binding z-score of 0.12.
ATTTACGGGTCAACGAGGTTATAGCACGCGTATA was tested, and the PBM binding z-score was 1.69.
TAGCCTAGGTCATTGGGCAAGTATAGTACGCATC showed a PBM binding z-score of -0.275.
TCTCGGAGTACACGAAGGTCAGAGCTTTCCAGAG showed a PBM binding z-score of -0.696.
AGAACGAGGGCACGGTGAGTTGATAGCAGAGTAG gave a PBM binding z-score of -0.263.
TCAAGCAGGCCAGAGGGTCACTCAAGAGGTACGG gave a PBM binding z-score of -0.42.
For CAAACTAGGTCACAGAGGCCAAAGTCCGTGCGTA, the PBM binding z-score was 0.794.
CGTCAAAGTACAACTAAGGTAACGTAAAGCACGC showed a PBM binding z-score of 0.546.
Work on TCTTGTAGATCAAGCAGGTTAAGAAAGCCTGAGT yielded a PBM binding z-score of -0.0455.
For TCATATAGGTAATACAGGTAAAAGTCGGCATCTA, the PBM binding z-score was 1.47.
AATACAGGGTCACTAGGCCAGAATAGGTACGAAT showed a PBM binding z-score of 1.45.
Work on CGAACTAGGTCATTGACAGGAGAGTGAATAGTAA yielded a PBM binding z-score of 0.473.
ATATGTAGGTTGTCGGGTCATTCAGTTTGCGCAT showed a PBM binding z-score of 1.78.
In the case of TAGCCTGGGTCATGGGCCAGTATACCACGCGAAC, the PBM binding z-score was -0.797.
Work on CGTCCAAGGTCAAGGGTCAGTGAAGAGATGACGG yielded a PBM binding z-score of 1.5.
ATCGAAAGATCGACGAGGTGAGTATACACCGTTT showed a PBM binding z-score of -0.0578.
Work on TCTTGTAGATCAAGCAGGTTAAGATAGCCTGAGT yielded a PBM binding z-score of -0.0619.
With GCTACTAGTTGAAAGGGCAACCGAATGATTCTCG the PBM binding z-score was -0.371.
In the case of TCCGACAGGTGAAGGTAACTCAGGTACGCAGTCG, the PBM binding z-score was -0.702.
ATGTGTAGGTTAGCTGGGGTCATTCAGACTAGGC showed a PBM binding z-score of 2.17.
TATACAGGGTCAATGGCCAGAGTACGAATGTCGA gave a PBM binding z-score of 0.771.
Work on CGTCAAAGTTCAATGTAACGTAACAGAAAGCAGC yielded a PBM binding z-score of 1.95.
Sequence ATATGTAGGTTACATCCGGGTCGTTCAGGCTATG has a PBM binding z-score of 0.787.
With CCCTACGGGTCACTGACAGGTTATAGCATTTGGA the PBM binding z-score was 1.02.
AGTCAAAGTTCATCTAGGTAACGCAAGATATGCT was tested, and the PBM binding z-score was 1.42.
CGTCCAAGATCAATGCTAGGTCAGTGAAAGCATT showed a PBM binding z-score of 0.103.
For TAGCCTAGGTCATTCAGGAGCCAGTATAGAAAGC, the PBM binding z-score was -0.28.
Work on CCTGCTAGGTCAATGTTCAGCTAAAGCAGCTCGC yielded a PBM binding z-score of -0.305.
Sequence TCCAGTAGGTTAGGGGCATTCAGAATGGCGTCGA has a PBM binding z-score of -0.317.
Sequence TCGCGGAGGACACGAAGGTCAGAGCTTTCCAGAG has a PBM binding z-score of 0.1.
CGAAGTAGGTCATCCAGGACAGTGAATACATTGA showed a PBM binding z-score of 0.771.
